The structures appear in SMILES notation. About 13,000 (27%) of roughly 48,000 compounds showed an effect of 50% or more. This is one part of the list.

The test system of this experiment is Wolbachia pipientis. The experiment can be described thus: Anti-Wolbachia Cell-Based Screen. Details: scale not given: in the data most compounds retested in dose-response had high values. Particulars: 5 µM. The experiment is classed as functional.
`Cc1ccc(CN2CCOC3(COCCN(S(C)(=O)=O)C3)C2)o1.O=C(O)C(F)(F)F` (stereo unspecified): the “Percent Effect” value turned out to be -4.149%. Turning to `CCc1ncncc1C(=O)N1CCCN(Cc2ccc(C)cc2)CC1`, the “Percent Effect” value is given as -0.6521%.

Regarding `Cc1nnc(NC(=O)CN(C)CC2CCCN2c2cccnn2)s1` (stereo unspecified), the “Percent Effect” value is -3.874%. The value for `Cc1csc(N(C)C(=O)C2CC(=O)N(CCc3ccccc3)C2)n1` (stereo unspecified) was 4.812%; that for `O=C(Cc1ccc(F)c(F)c1)NC1COc2ccccc2C1=O` (stereo unspecified) was -17.04%; that for `COC(=O)c1ccc(S(=O)(=O)NCC(C)(O)c2cccs2)cc1` (stereo unspecified) was -7.069%. Consider `NC(=O)CCC1CCCN(c2ncnc3c2Cc2ccccc2OC3)C1` (stereo unspecified), for which the “Percent Effect” value came out at -12.56%.

With `CN(C)c1ccc(-c2cc(=O)n3c(n2)CCCCC3)cc1`, the “Percent Effect” value amounted to 163.6%. For the compound `COc1nn(C)c2c1CCCN(C(=O)c1ccccc1)C2`, the “Percent Effect” value is reported as -3.094%. For `CCCS(=O)(=O)N1C[C@@H](Oc2ncccc2F)[C@H]2OCCC[C@H]21.O=C(O)C(F)(F)F`, the “Percent Effect” value came to 117.2%. In the case of `O=C1CN(c2ccc(CNC(=O)c3cccnc3O)cc2F)CCN1` it was -18.4%. The value for `CC(=O)c1cccc(OCCCC(=O)N(C)CCC(F)(F)F)c1` was 2.017%; that for `CCS(=O)(=O)N1CCCn2cnc(COc3cccnc3)c2C1.O=C(O)C(F)(F)F` was 90.76%.

For `NC(=O)C1(CCCc2ccccn2)CCCN(Cc2ncc[nH]2)C1` (stereo unspecified), the “Percent Effect” value was 141.6%. The value for `CC(C)CN1CCC2(CC1)CC(NS(C)(=O)=O)c1ccccc1O2.O=C(O)C(F)(F)F` (stereo unspecified) was 99.03%. Turning to `COc1cccc(CC(=O)N2CCN(C)c3ncccc3C2)c1.O=C(O)C(F)(F)F`, the “Percent Effect” value stood at -8.872%. As for `N#Cc1ccc(C(=O)N2CCCC3(C=Cc4ccccc4O3)CC2)cn1` (stereo unspecified), the “Percent Effect” value is on record as 6.705%.

Take `Cc1nc(CSCCC(=O)NCc2ccc(N(C)C)cc2)cs1`: the “Percent Effect” value turned out to be 100.6%. On to `Cc1cc2nc(C(C)C)cc(NCC(c3ccccn3)N(C)C)n2n1` (stereo unspecified), for which the “Percent Effect” value is 15.65%.

As for `CN(C)C(=O)CN1C[C@@H]2CC[C@H](C1)N(C/C=C/c1ccc(F)cc1)C2`, the “Percent Effect” value came out at 0.7109%. As for `Cc1n[nH]c(SCC(=O)N[C@@H](C)C(N)=O)n1`, the “Percent Effect” value was -9.569%. The value for `CN1CCN2CCN(Cc3ccccc3Cn3cccn3)CC2C1` (stereo unspecified) was -0.2104%. Regarding `CN1CCc2cc(C(CNS(=O)(=O)c3cccs3)N3CCCC3)ccc21` (stereo unspecified), the “Percent Effect” value is -7.457%. For the compound `Cc1cc(C(F)(F)F)nn1CC(C)C(=O)Nc1ccncc1` (stereo unspecified), the “Percent Effect” value is recorded as 0.9571%. As to `CC(C)NC(=O)C1CN(C(=O)N2CCCC2)CC12CCOCC2` (stereo unspecified), the “Percent Effect” value is given as -8.761%. In the case of `O=C(O)C(F)(F)F.O=C(O)C(F)(F)F.c1cc2nc(C3CCN(CC4CC4)CC3)nn2cc1N1CCCC1` it was -8.773%. Turning to `CC(C)n1nc2c(cc1=O)CN(Cc1nc(-c3ccco3)no1)CC2`, the “Percent Effect” value is reported as -11.95%.

Regarding `CC(C)c1nccn1C1CCCN(C(=O)c2ccc3[nH]cnc3c2)C1` (stereo unspecified), the “Percent Effect” value is listed as -5.197%. The value for `Cn1nc(CNC(=O)C2CCC2)cc1C1CC1` was 172.6%; that for `Cc1ccc(CNC(=O)N2CCCCC2CCNS(C)(=O)=O)cc1` (stereo unspecified) was -22.58%; that for `CCn1cncc1C1CC(=O)Nc2c1c(C)nn2-c1ccc(C)cc1` (stereo unspecified) was -3.451%. Turning to `COCCN1CCCC2(CCN(c3ccsc3)C2=O)C1.O=C(O)C(F)(F)F` (stereo unspecified), the “Percent Effect” value came out at -26.52%. In the case of `Cc1ccc(N2C[C@H]3OCC[C@H]3[C@H](C(=O)NCC3CC3)C2)nn1.O=C(O)C(F)(F)F` it was 0.1783%; in that of `CN(C)CC(=O)N1CCC2(CCc3cc(-c4cccnc4)ccc32)CC1.O=C(O)C(F)(F)F.O=C(O)C(F)(F)F`, 1.059%; in that of `CN(C)C(=O)C1CCC2(CCN(C(=O)Nc3cccc(F)c3)CC2)O1` (stereo unspecified), 98.46%.

Turning to `CCc1ncc(C(=O)NC(C)(C)CC)s1`, the “Percent Effect” value is reported as -4.681%. For the compound `O=C(O)C(F)(F)F.O=C(O)C(F)(F)F.c1cc(CN2CCO[C@H]3[C@H](OCCN4CCCC4)CC[C@@H]32)co1`, the “Percent Effect” value came to 81.09%. In the case of `CCCn1nc(C(=O)N(C)Cc2cnn(C)c2)ccc1=O` it was 125%; in that of `COCCC1(C(=O)O)CCCN(Cc2cc3c(cc2C)OCO3)C1` (stereo unspecified), 0.3642%. Take `O=S(=O)(c1cccnc1)N1CCN(CC(O)c2ccccc2)CC1` (stereo unspecified): the “Percent Effect” value is reported as 2.359%. In the case of `CNC(=O)NC(=O)CSC(C)c1ccccc1F` (stereo unspecified), the “Percent Effect” value is -20.44%. The value for `CC1COCCN1Cc1nc(-c2ccc(Br)s2)no1` (stereo unspecified) was 104.9%; that for `O=C(c1ncccn1)N1C[C@@H]2COC[C@]2(COc2cccnc2)C1` was 108.1%; that for `CCC[C@H]1CN(CCS(C)(=O)=O)C[C@@H]1NC(=O)Cn1cc(C)cn1` was -15.47%.

Take `C1CCN(Cc2nnn3c2CN(CC2CC2)CCC3)C1`: the “Percent Effect” value was 3.513%. The value for `COc1cccc(C(=O)Nc2cc(CC(C)C)nn2C)c1` was -2.904%; that for `CC(Cn1ccnc1)NC(=O)C1(c2ccc3c(c2)OCCO3)CCCC1` (stereo unspecified) was 6.008%. In the case of `CNC(=O)C(CC(C)C)NC(=O)c1cccc(-c2nc(C)cs2)c1` (stereo unspecified), the “Percent Effect” value is given as 8.267%. In the case of `O=C(c1cccc(C(F)(F)F)c1)N1CC(=O)N(C2CCC2)CC(O)C1` (stereo unspecified) it was 119.9%; in that of `CCN(Cc1nc(-c2ccco2)no1)Cc1cccc2c1OCO2`, -4.038%; in that of `COC(=O)NCC(=O)NCC(C)(C)c1cccc(C(F)(F)F)c1`, -0.4386%.

Consider `COc1ccccc1NCC(=O)NCc1scnc1C`, for which the “Percent Effect” value is recorded as -10.76%.

As to `O=C(Cc1cccs1)N1CCc2nnc(COc3cncnc3)n2CC1`, the “Percent Effect” value is recorded as -9.187%.

As for `CCCn1[nH]cc/c1=N\C(=O)CN1CCc2cnc(CC)nc2C1`, the “Percent Effect” value was 1.642%. In the case of `CCc1ccc(C(=O)N(CC)Cc2ccoc2)cc1S(C)(=O)=O` it was 18.17%. The value for `CC(C)c1nc(CN2CCN(C(C)c3nc(C4CC4)no3)CC2)no1` (stereo unspecified) was 0.3475%. The value for `CCOc1ccc(-c2cc(=O)n3c(n2)CCCCC3)cc1` was 126.5%; that for `Cc1n[nH]c(C)c1NC(=O)c1cccc(OCC(F)(F)F)n1` was 9.795%.

With `CN(C)c1ncccc1NC(=O)COCC1CC1`, the “Percent Effect” value is on record as 7.684%. The value for `COCCN1CCC2(CC1)CN(Cc1cccc(C)n1)C(=O)CO2` was 94.2%; that for `CCN(CC)S(=O)(=O)N(C)Cc1ccncc1` was -6.423%; that for `CCn1c(CN(C)C)nnc1C1CCN(Cc2cnc(C)nc2)CC1` was -9.341%. For `c1cc(CN2CCCCC2c2ccc(Nc3cnccn3)nc2)ccn1` (stereo unspecified), the “Percent Effect” value is recorded as 159%. With `CCS(=O)(=O)N1Cc2nnn(C)c2C(COCCN(C)C)C1.O=C(O)C(F)(F)F` (stereo unspecified), the “Percent Effect” value is recorded as 7.645%. The value for `COCc1nc(NCC2CCS(=O)(=O)C2)c2cnn(C)c2n1` (stereo unspecified) was 14.43%; that for `COc1ccc(C(=O)Nc2cc(CC(C)C)nn2C)cc1` was 109.3%. The value for `Cc1cccc(CN2CCc3onc(CO)c3C2)n1.O=C(O)C(F)(F)F` was 107.8%; that for `CCc1ncc(C(=O)NCCn2c(C)cc(C)nc2=O)cn1` was 5.273%; that for `COCc1nc(CNC2CCSC2)no1` (stereo unspecified) was -14.23%. In the case of `N#Cc1ccccc1CN1CCCC(c2nccn2CC2CCC2)C1` (stereo unspecified), the “Percent Effect” value is on record as 17.05%. In the case of `Cl.Cl.c1ccc(NCc2cn3c(n2)CNCC3)nc1` it was 6.135%; in that of `CCC(C)NC(=O)c1nn(C)c(NC(=O)c2ccccc2OC)c1F` (stereo unspecified), 131.5%; in that of `Nc1cc(N2CCCC(Cc3ccc(F)cc3F)(C(=O)O)C2)ncn1` (stereo unspecified), -0.2204%. The value for `COC(=O)C1CCCN1C(=O)c1ccc(-n2nc(C)cc2C)cc1` (stereo unspecified) was -11.77%. In the case of `O=C1CC(c2ccc(C(=O)O)cc2)c2ncn(-c3ccccc3F)c2N1` (stereo unspecified) it was 10.34%; in that of `CC(NCc1ccc(C(C)(C)C)cc1)c1ccc(S(C)(=O)=O)cc1` (stereo unspecified), 2.046%; in that of `Cc1cccc(CN2Cc3[nH]nc(COc4cccnc4)c3C2)n1.O=C(O)C(F)(F)F.O=C(O)C(F)(F)F.O=C(O)C(F)(F)F`, 3.508%. In the case of `O=C(NCc1cccc(N2CC=CC2)c1)NCC(F)(F)F`, the “Percent Effect” value turned out to be 2.139%. `NC(=O)CC1CCN(CC(O)c2ccc(Br)cc2)CC1` (stereo unspecified): the “Percent Effect” value is on record as 25.42%.

With `COCCn1cc(C(=O)N2CCCC2c2cccs2)c2ccccc21` (stereo unspecified), the “Percent Effect” value is 20.58%. The value for `Cc1nc2c(c(C)c1CC(=O)Nc1ccc(Cl)cc1)c(=O)[nH]n2C` was -4.982%. The value for `CC(=O)NCc1ccc(C(=O)N2CCCC2c2cnn(C)c2)s1` (stereo unspecified) was 110.6%. In the case of `Cc1cc(C)cc(NC(=O)N(CCC#N)CCCN(C)C)c1`, the “Percent Effect” value is given as 13.87%. In the case of `CN1CCC(Cc2cc(N(C)C)ncn2)C1` (stereo unspecified) it was 110.8%; in that of `Cc1ccc(C2(O)CCN(C(=O)CCn3ccc(=O)[nH]c3=O)CC2)nc1`, 97.51%. The value for `CCc1ccc(O)c(C(=O)NC2CCN(Cc3ccncc3)CC2)c1` was 19.96%; that for `CCc1cc(NCCNC(=O)c2cccnc2)n2nc(C)c(C)c2n1` was 18.31%. In the case of `Cn1cc(C2CC(=O)NC23CCN(C(=O)NC2CC2)CC3)cn1` (stereo unspecified) it was 102%. In the case of `CCc1cc(C(=O)N[C@H]2CN(CCS(C)(=O)=O)C[C@@H]2C2CC2)[nH]n1`, the “Percent Effect” value was -10.24%.

Regarding `CNc1cc(C)nc(N2C[C@H](C3CC3)[C@@H](N)C2)n1`, the “Percent Effect” value is -22.96%. Turning to `CCC(C)(NC(=O)CCN1CCOC1=O)C(=O)OC` (stereo unspecified), the “Percent Effect” value is recorded as -2.045%. As to `CCc1cnc(C)nc1N1CCS(=O)(=O)CC1`, the “Percent Effect” value is on record as 16.32%.

For the compound `CN1CCN(C(=O)c2cc3c(s2)CCN3C(=O)C2CC2)CC1`, the “Percent Effect” value is recorded as -4.007%. On to `OC1(CNCCSCc2ccccc2)CCCNC1` (stereo unspecified), for which the “Percent Effect” value was 3.749%. The value for `N#Cc1ccc(CS(=O)(=O)NC(=O)c2ccc3c(c2)COC3)cc1` was -4.05%; that for `COc1ncc(-c2ccc(O)cc2)c(OC)n1` was 83.6%; that for `CCn1nnc2c1C(COC)CN(Cc1cccs1)C2.O=C(O)C(F)(F)F` (stereo unspecified) was -4.503%. Turning to `CCn1nnnc1-c1cccc(NC(=O)CCOC(C)C)c1`, the “Percent Effect” value was determined as 1.671%.

For the compound `CN(C)c1ccc(C(=O)N2CCCC2c2cnn(C)c2)cn1` (stereo unspecified), the “Percent Effect” value came to 96.67%.

Turning to `COc1ccc(C(=O)C2CCCN(c3nccc(N)n3)C2)c(C)c1` (stereo unspecified), the “Percent Effect” value is 21.82%. In the case of `COCCOc1ccc(NC(=O)N(C(C)C)C2CC2)cn1` it was -14.55%.

As to `Cc1ccc(-c2cn[nH]c2C2CCCN(c3cnccn3)C2)cc1` (stereo unspecified), the “Percent Effect” value is reported as -26.5%. On to `CN(C)C(CNC(=O)NCCc1cccc(O)c1)c1ccco1` (stereo unspecified), for which the “Percent Effect” value was 7.876%. Consider `Cc1cnc(C)c(N2CCN(Cc3ccc(-c4cc[nH]n4)o3)CC2)n1`, for which the “Percent Effect” value is 2.715%. The value for `Cc1ccc(S(=O)(=O)NCc2[nH]ncc2Br)cc1F` was -12.16%; that for `COc1nn(C)c2c1CCCN(C(=O)c1cccc(C)n1)C2.O=C(O)C(F)(F)F` was 98.8%. In the case of `CC(=O)N[C@@H]1Cc2ccccc2[C@H]1Nc1cc(C2CC2)ncn1` it was -3.919%; in that of `O=C([C@H]1CCCO1)N1CC[C@H](O)[C@@H]1Cc1cccnc1`, 104.4%.

Take `CC(CC#N)N(C)Cc1ccccc1F` (stereo unspecified): the “Percent Effect” value is listed as 11.31%. For the compound `CCc1noc(C)c1C(=O)N1CCN(c2nc(C)cc(OC)n2)CC1`, the “Percent Effect” value is -4.975%. In the case of `NS(=O)(=O)c1ccc(F)c(C(=O)NCCSc2ccccn2)c1` it was 2.11%.

The values above are taken from ChEMBL document CHEMBL3988442, “University of Dundee, Small-Polar-MMV Screening Library” (2021).
